# Assay results published in PubChem BioAssay (NCATS).
# Inconclusive results are not listed. A call without a number means that no potency is given here. Unmarked numbers belong to inactive results. Active and inactive are the calls of the source. Unless noted, calls follow the shape of the dose curve; as a rule, active = well fitted curve in the direction sought with a large enough effect; inconclusive = small, poorly fitted or top-dose-only effect, or another doubt; inactive = no such curve, though single readings can be large; an effect the other way counts as inactive or inconclusive.
# How the values were obtained:
# [1] = target: ATP-dependent 6-phosphofructokinase (Trypanosoma brucei brucei) (UniProt O15648); experiment: qHTS Assay to Find Inhibitors of T. brucei phosphofructokinase: hit validation (AID 492961);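 also: luminescence reports ADP formed as PFK phosphorylates fructose-6-phosphate with ATP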
# Summary of the method: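 PFK 1.25 nM, F6P 0.5 mM, ATP 0.1 mM, MgCl2 5 mM, 0.1 M TEA pH 8.0, Tween20 0.01%, BSA 0.1%; 45 min RT. ADP-Glo two-step detection, luminescence. qHTS titration; curve fitting with curve-class categorization.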
# [2] = target: Ubiquitin carboxyl-terminal hydrolase 1 (Homo sapiens) (UniProt O94782); experiment: Inhibitors of USP1/UAF1: Pilot qHTS (AID 504865);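 also: rhodamine fluorescence freed from ubiquitin-rhodamine substrate followed over time; top concentration of the series differs between compounds; nearly all actives have a fitted effect of over 35% in size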
# Summary of the method: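 In 50mM HEPES pH 7.8 containing 0.5mM EDTA, 1mM TCEP, 0.1 mg/ml BSA and 0.01% Tween-20, 1nM USP1/UAF1 is exposed to compound for 15 min, then Ub-Rho (150nM final) is added and fluorescence is read over time.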
# [3] = S16 Schwann cell PMP22 intronic element firefly luciferase assay (AID 624032); also: nearly all actives have a fitted effect of over 30% in size
# Summary of the method: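 Rat S16 Schwann cells stably carrying a PMP22 intronic element-driven Fluc reporter were seeded overnight, then exposed to compounds for 24 h at 37 °C. Luminescence was normalized to PTC124 (positive control) and DMSO (0% activity).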
# [4] = S16 Schwann cell PMP22 intronic element beta-lactamase assay (AID 624044; calls by dose curve; also: nearly all actives have a fitted effect of over 15% in size)
# Summary of the method: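 Beta-lactamase reporter under a PMP22 intronic regulatory element in stable S16 rat Schwann cells; 24 h compound exposure. 460 nm blue signal normalized between DMSO (0%) and potassium clavulanate, with 535 nm FRET tracking viability; curves classed by r2 and response.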
# [5] = NCATS anti-infectives library activity on HEK293 viability as a counter-qHTS vs the C. elegans viability qHTS (AID 1745854)
# Summary of the method: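 Cytotoxicity counter-screen to a worm viability qHTS: CellTiter-Glo luminescence read 10 min after reagent addition. Compounds (final up to 41.7 uM, a 1:5 dilution series) incubated 24 hr at 37C with 1,500 HEK293 cells per well; digitonin control.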
# [6] = target: Glutathione peroxidase 1 (Homo sapiens) (UniProt P07203); experiment: Primary qHTS Assay for Inhibitors of Recombinant Selenoprotein Glutathione Peroxidase 1 (GPX1) (AID 1845191); also: nearly all actives have a fitted effect of over 65% in size
# Summary of the method: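 GPX1 10 nM, GR 100 nM, GSH 1 mM, NADPH 0.5 mM, CHP 0.5 mM (final). 30-min cpd preincubation, RT. Ex340/Em450 read t=0, t=15 min.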
# [7] = target: Phospholipid hydroperoxide glutathione peroxidase GPX4 (Homo sapiens) (UniProt P36969); experiment: Primary qHTS Assay for Inhibitors of Recombinant Selenoprotein Glutathione Peroxidase 4 (GPX4) (AID 1845192); also: nearly all actives have a fitted effect of over 65% in size
# Summary of the method: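 qHTS, GR-coupled: GPX4 200 nM + cpd 30 min RT → GSH 1 mM, NADPH 0.5 mM, GR 100 nM → CHP 0.5 mM start; fluor 340/450 at t0 and t15 min; no-enzyme wells as control.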
# [8] = qHTS profiling for inhibitors of Plasmodium falciparum proliferation (AID 504749); also: nearly all actives have a fitted effect of over 60% in size; also: potency is read from the fitted curve at half-maximal effect; details: P. falciparum in erythrocytes, SYBR Green DNA, 72 h, at 28.7 µM (top of the series)
# Summary of the method: (§1)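 Quantitative HTS: compounds pinned into medium, infected erythrocytes added (0.3% parasitemia, 2.5% hematocrit), 72 h culture at 37 C under 5% CO2. Saponin/Triton lysis with SYBR Green I, overnight RT, then fluorescence read.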
# [9] = test system: 3D7; experiment: as above; details: P. falciparum in erythrocytes, SYBR Green DNA, 72 h; series mostly up to 28.7 µM
# Summary of the method: as §1
# [10] = test system: 7G8; experiment: as above; details: P. falciparum in erythrocytes, SYBR Green DNA, 72 h; series mostly up to 28.7 µM
# Summary of the method: as §1
# [11] = test system: AA1029; experiment: as above; details: P. falciparum in erythrocytes, SYBR Green DNA, 72 h; series mostly up to 28.7 µM
# Summary of the method: as §1
# [12] = test system: AS120; experiment: as above; details: P. falciparum in erythrocytes, SYBR Green DNA, 72 h; series mostly up to 28.7 µM
# Summary of the method: as §1
# [13] = test system: ATS189; experiment: as above; details: P. falciparum in erythrocytes, SYBR Green DNA, 72 h; series mostly up to 28.7 µM
# Summary of the method: as §1
# [14] = test system: ATS95; experiment: as above; details: P. falciparum in erythrocytes, SYBR Green DNA, 72 h; series mostly up to 28.7 µM
# Summary of the method: as §1
# [15] = test system: C2A; experiment: as above; details: P. falciparum in erythrocytes, SYBR Green DNA, 72 h; series mostly up to 28.7 µM
# Summary of the method: as §1
# [16] = test system: CP185; experiment: as above; details: P. falciparum in erythrocytes, SYBR Green DNA, 72 h; series mostly up to 28.7 µM
# Summary of the method: as §1
# [17] = test system: CP191; experiment: as above; details: P. falciparum in erythrocytes, SYBR Green DNA, 72 h; series mostly up to 28.7 µM
# Summary of the method: as §1
# [18] = test system: CP192; experiment: as above; details: P. falciparum in erythrocytes, SYBR Green DNA, 72 h; series mostly up to 28.7 µM
# Summary of the method: as §1
# [19] = test system: CP194; experiment: as above; details: P. falciparum in erythrocytes, SYBR Green DNA, 72 h; series mostly up to 28.7 µM
# Summary of the method: as §1
# [20] = test system: CP201; experiment: as above; details: P. falciparum in erythrocytes, SYBR Green DNA, 72 h; series mostly up to 28.7 µM
# Summary of the method: as §1
# [21] = test system: CP215; experiment: as above; details: P. falciparum in erythrocytes, SYBR Green DNA, 72 h; series mostly up to 28.7 µM
# Summary of the method: as §1
# [22] = test system: CP217; experiment: as above; details: P. falciparum in erythrocytes, SYBR Green DNA, 72 h; series mostly up to 28.7 µM
# Summary of the method: as §1
# [23] = test system: CP237; experiment: as above; details: P. falciparum in erythrocytes, SYBR Green DNA, 72 h; series mostly up to 28.7 µM
# Summary of the method: as §1
# [24] = test system: CP238; experiment: as above; details: P. falciparum in erythrocytes, SYBR Green DNA, 72 h; series mostly up to 28.7 µM
# Summary of the method: as §1
# [25] = test system: CP247; experiment: as above; details: P. falciparum in erythrocytes, SYBR Green DNA, 72 h; series mostly up to 28.7 µM
# Summary of the method: as §1
# [26] = test system: CP250; experiment: as above; details: P. falciparum in erythrocytes, SYBR Green DNA, 72 h; series mostly up to 28.7 µM
# Summary of the method: as §1
# [27] = test system: CP252; experiment: as above; details: P. falciparum in erythrocytes, SYBR Green DNA, 72 h; series mostly up to 28.7 µM
# Summary of the method: as §1
# [28] = test system: CP256; experiment: as above; details: P. falciparum in erythrocytes, SYBR Green DNA, 72 h; series mostly up to 28.7 µM
# Summary of the method: as §1
# [29] = test system: CP260; experiment: as above; details: P. falciparum in erythrocytes, SYBR Green DNA, 72 h; series mostly up to 28.7 µM
# Summary of the method: as §1
# [30] = test system: CP262; experiment: as above; details: P. falciparum in erythrocytes, SYBR Green DNA, 72 h; series mostly up to 28.7 µM
# Summary of the method: as §1
# [31] = test system: CP265; experiment: as above; details: P. falciparum in erythrocytes, SYBR Green DNA, 72 h; series mostly up to 28.7 µM
# Summary of the method: as §1
# [32] = test system: CP266; experiment: as above; details: P. falciparum in erythrocytes, SYBR Green DNA, 72 h; series mostly up to 28.7 µM
# Summary of the method: as §1
# [33] = test system: CP269; experiment: as above; details: P. falciparum in erythrocytes, SYBR Green DNA, 72 h; series mostly up to 28.7 µM
# Summary of the method: as §1
# [34] = test system: CP297; experiment: as above; details: P. falciparum in erythrocytes, SYBR Green DNA, 72 h; series mostly up to 28.7 µM
# Summary of the method: as §1
# [35] = test system: CP315; experiment: as above; details: P. falciparum in erythrocytes, SYBR Green DNA, 72 h; series mostly up to 28.7 µM
# Summary of the method: as §1
# [36] = test system: CP329; experiment: as above; details: P. falciparum in erythrocytes, SYBR Green DNA, 72 h; series mostly up to 28.7 µM
# Summary of the method: as §1
# [37] = test system: DFO2036; experiment: as above; details: P. falciparum in erythrocytes, SYBR Green DNA, 72 h; series mostly up to 28.7 µM
# Summary of the method: as §1
# [38] = test system: DIV17; experiment: as above; details: P. falciparum in erythrocytes, SYBR Green DNA, 72 h; series mostly up to 28.7 µM
# Summary of the method: as §1
# [39] = test system: Dd2; experiment: as above; details: P. falciparum in erythrocytes, SYBR Green DNA, 72 h; series mostly up to 28.7 µM
# Summary of the method: as §1
# [40] = test system: ECU; experiment: as above; details: P. falciparum in erythrocytes, SYBR Green DNA, 72 h; series mostly up to 28.7 µM
# Summary of the method: as §1
# [41] = test system: FAB9; experiment: as above; details: P. falciparum in erythrocytes, SYBR Green DNA, 72 h; series mostly up to 28.7 µM
# Summary of the method: as §1
# [42] = test system: GB4; experiment: as above; details: P. falciparum in erythrocytes, SYBR Green DNA, 72 h; series mostly up to 28.7 µM
# Summary of the method: as §1
# [43] = test system: HB3; experiment: as above; details: P. falciparum in erythrocytes, SYBR Green DNA, 72 h; series mostly up to 28.7 µM
# Summary of the method: as §1
# [44] = test system: JCK; experiment: as above; details: P. falciparum in erythrocytes, SYBR Green DNA, 72 h; series mostly up to 28.7 µM
# Summary of the method: as §1
# [45] = test system: N140; experiment: as above; details: P. falciparum in erythrocytes, SYBR Green DNA, 72 h; series mostly up to 28.7 µM
# Summary of the method: as §1
# [46] = test system: PAD; experiment: as above; details: P. falciparum in erythrocytes, SYBR Green DNA, 72 h; series mostly up to 28.7 µM
# Summary of the method: as §1
# [47] = test system: PC15; experiment: as above; details: P. falciparum in erythrocytes, SYBR Green DNA, 72 h; series mostly up to 28.7 µM
# Summary of the method: as §1
# [48] = test system: PC26; experiment: as above; details: P. falciparum in erythrocytes, SYBR Green DNA, 72 h; series mostly up to 28.7 µM
# Summary of the method: as §1
# [49] = test system: PC49; experiment: as above; details: P. falciparum in erythrocytes, SYBR Green DNA, 72 h; series mostly up to 28.7 µM
# Summary of the method: as §1
# [50] = test system: SC27B; experiment: as above; details: P. falciparum in erythrocytes, SYBR Green DNA, 72 h; series mostly up to 28.7 µM
# Summary of the method: as §1
# [51] = test system: TAB109; experiment: as above; details: P. falciparum in erythrocytes, SYBR Green DNA, 72 h; series mostly up to 28.7 µM
# Summary of the method: as §1
# [52] = test system: TAB113; experiment: as above; details: P. falciparum in erythrocytes, SYBR Green DNA, 72 h; series mostly up to 28.7 µM
# Summary of the method: as §1
# [53] = test system: TAB165; experiment: as above; details: P. falciparum in erythrocytes, SYBR Green DNA, 72 h; series mostly up to 28.7 µM
# Summary of the method: as §1
# Chain of Phospholipid hydroperoxide glutathione peroxidase GPX4 (Homo sapiens) (P36969 whole entry, looked up): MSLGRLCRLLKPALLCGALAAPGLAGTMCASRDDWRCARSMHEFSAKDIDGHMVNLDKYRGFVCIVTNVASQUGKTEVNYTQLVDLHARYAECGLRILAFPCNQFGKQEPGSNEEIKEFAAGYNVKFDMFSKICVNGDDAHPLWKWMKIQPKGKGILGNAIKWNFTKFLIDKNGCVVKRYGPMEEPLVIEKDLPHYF
# Chain of Ubiquitin carboxyl-terminal hydrolase 1 (Homo sapiens) (O94782 whole entry, looked up): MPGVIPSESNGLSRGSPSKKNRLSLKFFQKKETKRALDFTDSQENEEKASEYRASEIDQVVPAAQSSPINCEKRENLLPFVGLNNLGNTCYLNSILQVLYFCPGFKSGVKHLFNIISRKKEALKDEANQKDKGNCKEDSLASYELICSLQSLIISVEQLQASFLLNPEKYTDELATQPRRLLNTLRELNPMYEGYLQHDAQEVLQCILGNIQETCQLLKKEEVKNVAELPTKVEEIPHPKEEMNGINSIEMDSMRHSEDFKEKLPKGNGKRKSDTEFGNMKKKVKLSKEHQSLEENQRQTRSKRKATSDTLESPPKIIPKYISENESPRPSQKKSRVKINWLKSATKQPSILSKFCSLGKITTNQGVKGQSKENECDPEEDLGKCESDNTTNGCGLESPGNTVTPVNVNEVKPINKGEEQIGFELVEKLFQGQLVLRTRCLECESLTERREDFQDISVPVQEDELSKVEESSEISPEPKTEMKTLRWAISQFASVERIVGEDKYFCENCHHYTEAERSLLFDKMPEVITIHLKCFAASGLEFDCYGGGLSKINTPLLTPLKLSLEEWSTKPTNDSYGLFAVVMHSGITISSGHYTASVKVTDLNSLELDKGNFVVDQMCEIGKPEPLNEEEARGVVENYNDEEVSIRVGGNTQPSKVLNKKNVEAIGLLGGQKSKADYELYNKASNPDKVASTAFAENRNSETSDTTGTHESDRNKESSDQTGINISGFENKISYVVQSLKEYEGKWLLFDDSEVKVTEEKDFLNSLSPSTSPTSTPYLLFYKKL
# Chain of Glutathione peroxidase 1 (Homo sapiens) (P07203 whole entry, looked up): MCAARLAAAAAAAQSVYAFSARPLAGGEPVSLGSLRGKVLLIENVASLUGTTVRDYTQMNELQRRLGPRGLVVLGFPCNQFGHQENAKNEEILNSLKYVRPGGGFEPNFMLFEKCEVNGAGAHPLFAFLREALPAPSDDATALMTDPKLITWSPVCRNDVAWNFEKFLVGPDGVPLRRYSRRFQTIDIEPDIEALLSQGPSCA
# Chain of ATP-dependent 6-phosphofructokinase (Trypanosoma brucei brucei) (O15648 whole entry, looked up): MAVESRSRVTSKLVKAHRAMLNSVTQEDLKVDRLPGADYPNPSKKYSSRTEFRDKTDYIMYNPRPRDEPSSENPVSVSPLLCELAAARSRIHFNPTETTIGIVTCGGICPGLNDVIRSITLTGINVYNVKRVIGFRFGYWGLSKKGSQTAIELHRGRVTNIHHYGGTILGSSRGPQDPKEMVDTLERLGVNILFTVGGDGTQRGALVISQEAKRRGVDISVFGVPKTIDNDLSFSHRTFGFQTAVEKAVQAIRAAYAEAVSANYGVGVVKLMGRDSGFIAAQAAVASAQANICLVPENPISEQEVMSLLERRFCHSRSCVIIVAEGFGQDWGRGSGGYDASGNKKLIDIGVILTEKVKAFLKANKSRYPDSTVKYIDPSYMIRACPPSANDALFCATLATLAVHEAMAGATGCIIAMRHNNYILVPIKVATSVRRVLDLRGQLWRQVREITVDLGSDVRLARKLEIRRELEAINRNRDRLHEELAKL
smiles,measurement,setting,value
CC(C)CN(C[C@@H](O)[C@H](Cc1ccccc1)NC(=O)O[C@H]1CCOC1)S(=O)(=O)c1ccc(N)cc1,outcome,[1],inactive
same,Potency,[2],inactive
same,Potency,[3],inactive
same,Potency,[4],inactive
same,Potency,[5],inactive
same,Potency,[6],inactive
same,Potency,[7],inactive
same,"activity, negative = inhibition",[8]; parasite line A,-4.85%
same,"activity, negative = inhibition",[8]; parasite line B,-24.9%
same,Potency,[9],inactive
same,Potency,[10],10 µM (active)
same,Potency,[11],inactive
same,Potency,[12],inactive
same,Potency,[13],inactive
same,Potency,[14],inactive
same,Potency,[15],inactive
same,Potency,[16],inactive
same,Potency,[17],inactive
same,Potency,[18],inactive
same,Potency,[19],inactive
same,Potency,[20],inactive
same,Potency,[21],inactive
same,Potency,[22],inactive
same,Potency,[23],inactive
same,Potency,[24],inactive
same,Potency,[25],inactive
same,Potency,[26],inactive
same,Potency,[27],inactive
same,Potency,[28],inactive
same,Potency,[29],inactive
same,Potency,[30],inactive
same,Potency,[31],inactive
same,Potency,[32],inactive
same,Potency,[33],inactive
same,Potency,[34],inactive
same,Potency,[35],inactive
same,Potency,[36],inactive
same,Potency,[37],inactive
same,Potency,[38],inactive
same,Potency,[39],inactive
same,Potency,[40],inactive
same,Potency,[41],inactive
same,Potency,[42],inactive
same,Potency,[43],inactive
same,Potency,[44],inactive
same,Potency,[45],inactive
same,Potency,[46],inactive
same,Potency,[47],inactive
same,Potency,[48],inactive
same,Potency,[49],inactive
same,Potency,[50],inactive
same,Potency,[51],inactive
same,Potency,[52],inactive
same,Potency,[53],inactive
